# Measured values published in the supplement of paper PMC13380429.
# Test system: Vero E6 infected with SARS-CoV-2
# Assay: morphology score (similarity to uninfected cells); higher = more like uninfected cells
# Settings: 24 h
row,SMILES,morphology score
1,COC(=O)C1=C(C)N(C)C(C)=C(C(=O)OC)C1c1ccc(C(F)(F)F)cc1 (10 µM),-0.13
2,CCOc1ccc(NC(=S)N2CCC(C(O)(c3ccccc3)c3ccccc3)CC2)cc1 (10 µM),0.267
3,Nc1nc2c(cnn2CCc2ccccc2)c2nc(-c3ccco3)nn12 (10 µM),-0.139
4,COc1cc(N2CCC(N3CCN(C)CC3)CC2)ccc1Nc1ncnc(Nc2ccccc2S(=O)(=O)C(C)C)n1 (0.833333 µM),-0.0307
5,Oc1ccc(/C=C/c2cc(O)cc(O)c2)cc1 [resveratrol] (10 µM),0.0102
6,CC(=O)[C@H]1CC[C@H]2[C@@H]3CC[C@H]4C[C@](C)(O)CC[C@]4(C)[C@H]3CC[C@]12C [ganaxolone] (10 µM),-0.0442
7,COc1ccc(Br)cc1S(=O)(=O)NC(=O)/C=C/c1ccccc1Cc1ccc2ccccc2c1 (10 µM),0.19
8,CC(C)Cc1ccc([C@@H](C)C(=O)NCCO)cc1 (racemic) [mabuprofen] (10 µM),0.127
9,O=[N+]([O-])c1cn2c(n1)OC[C@@H](OCc1ccc(OC(F)(F)F)cc1)C2 [pretomanid] (10 µM),0.0902
10,CC(=O)O[C@H]1CC[C@@]2(C)C(=CC[C@@H]3[C@@H]2CC[C@]2(C)C(=O)CC[C@@H]32)C1 [prasterone-acetate] (10 µM),-0.259
11,CCN(CC)CCNC(=O)c1cc(S(C)(=O)=O)ccc1OC [tiapride] (10 µM),0.0888
12,CCC(CC)O[C@@H]1C=C(C(=O)O)C[C@H](N)[C@H]1NC(C)=O [oseltamivir-carboxylate] (10 µM),-0.0548
13,CC[C@H](Nc1ncnc2[nH]cnc12)c1nc2cccc(F)c2c(=O)n1-c1ccccc1 [idelalisib] (10 µM),-0.015
14,COCCCC/C(=N\OCCN)c1ccc(C(F)(F)F)cc1 [fluvoxamine] (10 µM),0.0586
15,N#CN=C(NCCCCCCOc1ccc(Cl)cc1)Nc1ccncc1 (10 µM),-0.0862
16,C[C@@H](NC(=O)c1ncnc(N)c1Cl)c1ncc(C(=O)Nc2cc(C(F)(F)F)c(Cl)cn2)s1 (10 µM),-0.0506
17,CC1(C)CNc2cc(NC(=O)c3cccnc3NCc3ccncc3)ccc21 [motesanib] (10 µM),0.196
18,Cc1ccc(S(=O)(=O)c2ccc([N+](=O)[O-])o2)cc1 (0.833333 µM),0.215
19,Clc1ccc(-c2nc3sccn3c2/C=N/OCc2ccc(Cl)c(Cl)c2)cc1 (10 µM),0.00562
20,CC(=O)Nc1cccc(O)c1 [metacetamol] (10 µM),0.0448

row,SMILES,morphology score
1,O=C(O)C1CN(Cc2ccc(-c3nc4cc(Cc5ccccc5F)ccc4s3)c(F)c2)C1 (10 µM),-0.0698
2,COc1cc(O)c2c(c1)C(=O)c1cc(C)cc(O)c1C2=O [rheochrysidin] (10 µM),0.119
3,CC(C)C[C@H](NC(=O)[C@H](CCc1ccccc1)NC(=O)CN1CCOCC1)C(=O)N[C@@H](Cc1ccccc1)C(=O)N[C@@H](CC(C)C)C(=O)[C@@]1(C)CO1 [carfilzomib] (0.833333 µM),0.00273
4,COc1cc2ncnc(Nc3cccc(Cl)c3)c2cc1OC [tyrphostin-AG-1478] (10 µM),-0.318
5,O/N=C/c1ccc(-c2ccc(O)c(F)c2)c(Cl)c1O (10 µM),0.342
6,CC(C)C[C@@H](C=O)NC(=O)[C@H](CC(C)C)NC(=O)[C@H](CC(C)C)NC(=O)OCc1ccccc1 (10 µM),0.514
7,Cc1ccc(-c2ncn(-c3ccc(Nc4nccc(-c5cccc(N6CCOCC6)c5)n4)cc3)n2)cn1 (10 µM),-0.292
8,CCC[C@@H](NC(=O)N1C(=O)C(CC)(CC)[C@@H]1Oc1ccc(C(=O)N2CCN(C)CC2)cc1)c1ccc2c(c1)OCO2 (10 µM),0.171
9,N[C@@H](Cn1oc(=O)[nH]c1=O)C(=O)O [L-quisqualic-acid] (10 µM),0.0395
10,Cc1ccc(Nc2c(F)cccc2Cl)c(CC(=O)O)c1 [lumiracoxib] (10 µM),0.182
11,Cc1c(C(=O)Nc2ccc(N3C[C@@H](C)O[C@@H](C)C3)nc2)cccc1-c1ccc(OC(F)(F)F)cc1 [sonidegib] (10 µM),-0.0039
12,CNC(=N)NCCC[C@H](N)C(=O)O [targinine] (10 µM),0.0428
13,CCOc1ccc(/C=C2\NCCc3cc(OCC)c(OCC)cc32)cc1OCC [drotaverine] (10 µM),0.156
14,NCc1cc(O)no1 [muscimol] (10 µM),-0.00274
15,CCN(CC)C(=O)N[C@H]1C[C@@H]2c3cccc4[nH]cc(c34)C[C@H]2N(C)C1 [terguride] (10 µM),-0.00522
16,O=NO [sodium-nitrite] (10 µM),0.176
17,CCC(Cc1c(I)cc(I)c(N)c1I)C(=O)O (stereo not given) [iopanic-acid] (10 µM),-0.136
18,CCO/N=C(\C(=O)N[C@@H]1C(=O)N2C(C(=O)[O-])=C(Sc3nc(-c4cc[n+](C)cc4)cs3)CS[C@H]12)c1nsc(NP(=O)(O)O)n1 [ceftaroline-fosamil] (10 µM),0.242
19,CCC1(CC)C(=O)NC(=O)N(C)C1=O [metharbital] (10 µM),0.221
20,Cc1coc2c1C(=O)C(=O)c1c-2ccc2c(C)cccc12 [tanshinone-I] (10 µM),-0.0142
